Test results published in PubChem BioAssay (NCATS).
Records with an inconclusive call do not appear. A number with no mark means an inactive call. Calls of active or inactive are those of the source. Calls come from the whole dose curve; as a rule, active = well fitted inhibition curve with a large enough effect; inconclusive = small, poorly fitted or top-dose-only effect; inactive = flat fitted curve, though single readings scatter.

test: qHTS for Inhibitors of Plasmodium falciparum (7G8) proliferation (AID 504316);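 note: 0% = DMSO vehicle and -100% = 0.29 µM artemisinin full kill; nearly all actives have a fitted effect of over 65% in size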; conditions: P. falciparum 7G8 in erythrocytes, SYBR Green DNA, 72 h; series mostly up to 6.7 µM; activity change, negative = inhibition: at the top concentration
Excerpt: Plasmodium falciparum is a virulent malarial parasite that kills 1-2 million people worldwide each year. Malaria not only inflicts tremendous suffering and morbidity on the human population, but has dramatically influenced the course of civilization with profound sociological and economic implications (Shah, S. 2010). Transmitted by mosquitoes, the sporozoite form of the parasite enters the blood stream to infect hepatocytes, where they become merozoites that infect red blood cells (erythrocytes). Within erythrocytes, merozoites begin a […] cycle of growth and division, after which the parasite is released to infect new red blood cells. Gametocytes, which form within erythrocytes as well, circulate in the bloodstream and are ingested by the mosquito, thereby completing the life cycle (see CDC website). To profile malarial lines for differential chemical responses and to identify inhibitors of malarial growth, an assay that measures P. falciparum growth and replication within erythrocytes was employed. This assay uses a DNA binding fluorescent dye (SYBR Green) to detect parasite DNA following cell lysis. Because mature erythrocytes lack DNA, only Plasmodium-derived DNA is detected. The P. falciparum line cp250, derived from a malarial isolate from Cambodia, (Mu, J., et al. 2010) was added to the panel of lines, Dd2, HB3, 7G8 and GB4 in this study. Laboratory of Assay Development and Screening Technology [ADST] and NIH Chemical Genomics Center [NCGC] Boston University, Chemistry Department, Center for Chemical Methodology and Library Development [CMLD-BU] NIH National Institute of Allergy and Infectious Diseases [NIAID]
ADST Assay Protocol Summary: The 1536-well SYBR Green viability assay was based on the method of Bennett et al (2004) and described previously in 1536-well format (Yuan J., et al. 2009). For screening 3 ul culture medium was dispensed into 1536 well black clear bottom plates (Aurora Biotechnologies) using a Multidrop Combi (Thermo Fisher Scientific Inc.), 23 nL compounds in DMSO were added by a pin transfer (Cleveland, P.H. and Koutz, P.J, 2005) using a pin tool-based delivery system (Kalypsys), and 5 ul of erythrocytes infected with P. falciparum one of five lines (cp250, Dd2, HB3, 7G8 or GB4, 0.3% parasitemia, 2.5% hematocrit final concentration) were added. The plates were incubated at 37C in a humidified incubator in 5% CO2 for 72 h, and 2 ul lysis buffer (20 mM Tris HCl, 10 mM EDTA, 0.16% saponin, 1.6% triton X, 10X SYBR Green I (supplied as 10,000X final concentration by Invitrogen) was added to each well. The plates were mixed for 25 sec with gentle shaking and incubated overnight at room temperature in the dark. The following morning, fluorescence intensity at 485(14) nm excitation and 535(25) nm emission wavelengths was measured on an EnVision (Perkin Elmer) plate reader. Plate reads were normalized relative to the control inhibitor (0.29 uM artemisinin) and vehicle (DMSO) wells present on each plate and then corrected by an algorithm using vehicle-only control plates at the beginning and end of the compound plate stack. References Shah, S. (2010). The Fever: how malaria has ruled humankind for 500,000 years. New York, Sarah Crichton Books. CDC web site, http://www.cdc.gov/malaria/about/biology/index.html Mu, J., Myers, R.A., Jiang, H., Liu, S., Ricklefs, S., Waisberg, M., Chotivanich, K., Wilairatana, P., Krudsood, S., White, N.J., et Plasmodium falciparum genome-wide scans for positive selection, recombination hot spots and resistance to antimalarial drugs Nature Genetics 2010, 42, pp 268-271 Bennett TN, Paguio, M., Gligorijevic, B., Seudieu, C., Kosar, A. D., Davidson, E., and Roepe, P. D. Novel, rapid, and inexpensive cell-based quantification of antimalarial drug efficacy Antimicrobial Agents Chemother. 2004, 48(5): pp 1807-10 Yuan J, Johnson RL, Huang RL, Wichterman J, Jiang HY, Hayton K, Fidock DA, Wellems TE, Inglese J, Austin CP, Su XZ. […]

Row | Structure (SMILES) | activity change, negative = inhibition [%] | outcome
1 | COC(=O)[C@@]1(C=C2c3ccccc3[C@@H](OC)[C@@H]2C)[C@@H]2Oc3ccccc3[C@@H]21 | 9.49 | 
2 | CCOC(=O)[C@]12C[C@]3(C)CCCN(C(=O)N[C@@H]1c1ccccc1)[C@@H]32 | -8.24 | 
3 | CCOC(=O)[C@]12C[C@@H]3CCN(C(=O)N(C(C)=O)[C@@H]1c1ccccc1)[C@@H]32 | 5.36 | 
4 | CCOC(=O)[C@@]12[C@@H]3[C@@H](CCN3C(=O)N[C@H]1c1ccccc1)C2(C)C | 8.94 | 
5 | C=C(C)C(=O)CP(=O)(OCC)OCC | 3.74 | 
6 | CCOC(=O)[C@]12C[C@]3(OC)CCN(C(=O)N[C@@H]1c1ccccc1)[C@@H]32 | -0.408 | 
7 | COC(=O)C1C2CC(C)C(c3ccccc32)N1C(=O)C(F)(F)F (stereo not given) |  | inactive
8 | COC(=O)C1=NN=C(C(=O)OC)[C@@]2(C)c3ccccc3NC12 (stereo not given in full) | 11.6 | 
9 | CCC[C@]12CCN3C(=O)N[C@@H](c4ccccc4)[C@](C(=O)OCC)(C1)[C@H]32 | 2.4 | 
10 | CC(=O)[C@]12C[C@@H]3CCCN(C(=O)N[C@@H]1c1ccccc1)[C@@H]32 | 9.88 | 
11 | COC(=O)[C@]12C[C@@H]3CCN(C(=O)N[C@@H]1c1ccccc1)[C@@]32C | 12.9 | 
12 | COC(=O)[C@@]1(C=C[C@@H](C)[C@H](OC)c2ccccc2Br)[C@@H]2Oc3ccccc3[C@@H]21 | 4.11 | 
13 | C=C1[C@@H]2CCN3C(=O)N[C@@H](c4ccccc4)[C@@]1(C(=O)OCC)C23 (stereo not given in full) | 4.41 | 
14 | COC(=O)C1=C2CCO[C@H]2[C@@H]2[C@@H](C)[C@H](OC)c3ccccc3[C@@H]12 | -0.0867 | 
15 | CCOC(=O)[C@]12C[C@@H]3OCCN(C(=O)N[C@@H]1c1ccccc1)[C@@H]32 | -13.2 | 
16 | CCOC(=O)[C@]12C[C@]3(C)CCN(C(=O)N[C@@H]1c1ccccc1)[C@@H]32 | 1.62 | 
17 | COC(=O)C1c2c(n(C)c3ccccc23)[C@H]2[C@@H](C)[C@H](OC)c3ccccc3[C@@H]12 (stereo not given in full) | -15.6 | 
18 | COC(=O)C1(C)C2CC(C)C(c3ccccc32)N1C(=O)C(F)(F)F (stereo not given) | -0.305 | 
19 | CC(=O)[C@]12C[C@]3(C)CCCN(C(=O)N[C@@H]1c1ccccc1)C32 (stereo not given in full) | 10.9 | 
20 | COC(=O)C1=C2CCCO[C@H]2[C@@H]2[C@@H](C)[C@H](OC)c3ccccc3[C@@H]12 | 10.3 | 
21 | COC(=O)C1=C2CCO[C@@H]2[C@H]2[C@@H](C)[C@H](OC)c3ccccc3[C@H]12 | 3.39 | 
22 | CCOC(=O)[C@@]12C3[C@@H](CCN3C(=O)N[C@@H]1c1ccccc1)[C@@H]2C (stereo not given in full) | -4.25 | 
23 | COC(=O)C1=C[C@H]([C@@H](C)[C@H](OC)c2ccccc2Br)[C@H]2[C@H]1c1ccccc1N2C |  | inactive
24 | CO[C@@H]1c2ccccc2[C@H]2C(C(=O)O)c3c(n(C)c4ccccc34)[C@H]2[C@H]1C (stereo not given in full) | -8.25 | 
25 | COC(=O)[C@@]12Cc3ccccc3[C@H]1C[C@H](C)[C@@H](C)N2C(=O)C(F)(F)F | -14 | 
